# “And” between values parts separate entries of the source, which are not always exact repeats. Identical values can stand only once. The source made the active and inactive calls.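 Rule for the calls, unless noted: active = at least 20% inhibition of 6-phosphogluconate dehydrogenase activity; inactive = the rest.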
# Assays:
# [1] = target: 6-phosphogluconate dehydrogenase, decarboxylating (Homo sapiens) (UniProt P52209); assay: 6PGD enzyme inhibitors, primary screen, biochemical, human, recombinant enzyme, NADPH absorbance (AID 1159550); conditions: recombinant 6PGD, NADPH absorbance 341 nm; at 10 µM; stronger effect = higher value
# [2] = liver-stage malaria parasite growth inhibition, primary screen, cell-based, HepG2, luciferase luminescence, HepG2 viability (AID 624349; in the data active = parasite load remaining mostly below about 12%, no sharp cut-off; inactive = mostly above about 10%;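 note: 100% = mean of DMSO negative control wells on the same plate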); conditions: P. berghei liver stage in HepG2, luciferase luminescence, concentration not given here; parasite load remaining: stronger effect = lower value; viability: measured here: HepG2 viability without parasites
# [3] = stimulators of nuclear beta-catenin in C2C12, primary screen, imaging, WNT3A-conditioned medium, mouse C2C12, NPC library (AID 1117326; in the data active = nuclear beta-catenin stimulation mostly above about 4.2%, no sharp cut-off; inactive = mostly below about 10%); conditions: stronger effect = higher value
# [4] = stimulators of insulin release from INS-1E, primary screen, cell-based, 5 mM glucose, NPC library (AID 1117329;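 active = compound raises insulin release from rat beta cells at 5 mM glucose, no numeric limit stated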); conditions: rat INS-1E insulin secretion, at 10 µM, stronger effect = higher value
# [5] = glucagon-like peptide 1 release enhancers, primary assay, NCI-H716 cell line, NPC library (AID 1117341;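 active = compound raises GLP1 secretion from the human gut endocrine cells, with no numeric limit stated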); conditions: NCI-H716 cells, at 10 µM, stronger effect = higher value
# [6] = differential killing of epithelial or mesenchymal cells, primary screen, imaging, PC-3E GFP, TEM4-18 mCherry, co-culture (AID 1345086;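 active = compounds killing one labelled cell type while sparing the other, by normalised counts and ratio limits, not self-fluorescent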;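 for all read-outs here: cells exposed to compound for 72 h before imaging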;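 for red/green cell ratio (normalised): normalised mesenchymal count divided by normalised epithelial count so high means epithelial killing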); conditions: imaging cell counts, at 1 µM; for red/green cell ratio (normalised): actives lie on both sides
# [7] = system: Aerobactin synthetase IucA (Klebsiella pneumoniae hvKP1); assay: Biochemical IucA enzyme inhibition primary screen of the Spectrum library (AID 1346200; call rule not given here;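 note: 100% = wells without compound and 0% = wells lacking enzyme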); conditions: malachite green pyrophosphate, A620, at 8 µM, stronger effect = lower value
# [8] = sensitizers of A549 cells to miR-34 induction, primary screen, imaging, A549 dox-inducible miR-34, nuclei and caspase counts (AID 1347080;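 active = compounds whose cell count with miR-34 switched on is under 0.7 times the count with it off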); conditions: A549 miR-34 inducible, Hoechst nuclei count, 48 h
# [9] = target: Mitogen-activated protein kinase 7 (Homo sapiens) (UniProt Q13164); assay: ERK5 transactivation activators in reporter cells, primary screen, cell-based, HTS (AID 1508626;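 active = luciferase signal above three times the same-plate solvent-only control wells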;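 note: luciferase driven by Gal4-ERK5 fusion binding five Gal4 sites before minimal TATA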); conditions: HeLa Gal4-ERK5 transactivation, 18 h, at 5 µM, stronger effect = higher value
# [10] = growth inhibition of GSK3B-pretreated HCT116 cells – cell-based, CellTiter-Glo, 0.2 to 20 µM (AID 1117336;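 active = compounds lowering colon cancer cell viability after pretreatment blocking the GSK3B kinase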); conditions: HCT116 viability after GSK3B inhibitor, at 20 µM, stronger effect = higher value
# [11] = HCT116 colon cancer cell growth inhibition, primary screen, CellTiter-Glo luminescence, NPC library (AID 1117342;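 active = compounds that lower survival of HCT116 colon cancer cells in the luminescence readout, no numeric limit stated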); conditions: at 20 µM (top of the series)
# [12] = CellTiter-Glo luminescent readout of SW480 viability loss, NPC library primary (AID 1117343;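 active = compounds that lower viability of the colon cancer cells in the luminescence readout, with no numeric limit stated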); conditions: CellTiter-Glo luminescence; at 20 µM (top of the series)
# [13] = decreased DLD-1 cellular survival, CellTiter-Glo luminescent readout, NPC compound collection, primary HTS (AID 1117346;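 active = compounds that lower survival of DLD-1 colon cancer cells in the luminescence readout, no cutoff given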); conditions: DLD-1 viability, CellTiter-Glo luminescence; at 20 µM (top of the series)
# [14] = viability rescue of complex I mutant cybrids, primary screen, cell-based, galactose medium, ATP luminescence (AID 1645843;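 active = z-score of at least 1.8 in each of two replicates, scored against plate mean and spread of sample wells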;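 note: positive z means more ATP and so rescue of galactose-driven cybrid death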); conditions: complex I mutant cybrid cells, 72 h, stronger effect = higher value
# [15] = inhibition of endothelial tube formation, primary screen, imaging, VEGF stimulated, CD31 staining, tube area, NPC library (AID 1117340;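 active = compound that reduces growth-factor-driven endothelial tube area in a mixed cell culture, no cutoff stated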); conditions: VEGF-stimulated ADSC/ECFC co-culture, at 10 µM, stronger effect = higher value
# [16] = polyglutamine-triggered caspase-3 activation inhibitors, cell-based (AID 1583); conditions: polyglutamine-induced caspase-3 activation, cell assay; stronger effect = higher value;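 tested at 10 µM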
# [17] = suppressors of polyQ aggregation in yeast, 75Q-TubU reporter (AID 1593); conditions: Yeast 75Q polyglutamine aggregation reporter
# [18] = target: NAD(+) hydrolase SARM1 (Homo sapiens) (UniProt Q6SZW1); assay: SARM1 TIR NADase inhibitors, cell lysate, NAD-Glo luminescence (AID 1508614;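 active = compound whose remaining NAD level is above about 45 nM, limit read from the data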;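 note: higher remaining NAD means stronger inhibition of SARM1 NADase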); conditions: SAM-TIR HEK293T lysate NADase, at 1 µM, stronger effect = higher value
# [19] = measured here: epithelial PC-3E GFP cell survival
# [20] = measured here: mesenchymal TEM4-18 mCherry cell survival
# [21] = measured here: relative caspase fold change +Dox/-Dox
# [22] = measured here: total cells with miR-34 induction, stronger effect = lower value
# [23] = measured here: total cells without miR-34 induction
# Chain of 6-phosphogluconate dehydrogenase, decarboxylating (Homo sapiens) (P52209 whole entry, looked up): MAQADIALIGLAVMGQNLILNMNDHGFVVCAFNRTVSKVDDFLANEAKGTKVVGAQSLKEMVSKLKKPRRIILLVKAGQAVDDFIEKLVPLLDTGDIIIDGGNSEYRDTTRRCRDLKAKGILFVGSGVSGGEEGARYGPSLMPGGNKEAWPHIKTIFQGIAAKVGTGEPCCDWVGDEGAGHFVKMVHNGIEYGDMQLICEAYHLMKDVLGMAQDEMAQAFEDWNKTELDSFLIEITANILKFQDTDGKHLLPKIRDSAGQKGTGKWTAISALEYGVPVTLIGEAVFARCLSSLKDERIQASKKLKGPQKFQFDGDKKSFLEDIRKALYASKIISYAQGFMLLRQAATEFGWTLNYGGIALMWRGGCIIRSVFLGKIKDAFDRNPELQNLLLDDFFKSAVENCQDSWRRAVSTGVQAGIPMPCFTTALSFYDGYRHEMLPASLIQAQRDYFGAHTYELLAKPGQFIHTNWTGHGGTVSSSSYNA
# Chain of Mitogen-activated protein kinase 7 (Homo sapiens) (Q13164 whole entry, looked up, the tested form may be a part): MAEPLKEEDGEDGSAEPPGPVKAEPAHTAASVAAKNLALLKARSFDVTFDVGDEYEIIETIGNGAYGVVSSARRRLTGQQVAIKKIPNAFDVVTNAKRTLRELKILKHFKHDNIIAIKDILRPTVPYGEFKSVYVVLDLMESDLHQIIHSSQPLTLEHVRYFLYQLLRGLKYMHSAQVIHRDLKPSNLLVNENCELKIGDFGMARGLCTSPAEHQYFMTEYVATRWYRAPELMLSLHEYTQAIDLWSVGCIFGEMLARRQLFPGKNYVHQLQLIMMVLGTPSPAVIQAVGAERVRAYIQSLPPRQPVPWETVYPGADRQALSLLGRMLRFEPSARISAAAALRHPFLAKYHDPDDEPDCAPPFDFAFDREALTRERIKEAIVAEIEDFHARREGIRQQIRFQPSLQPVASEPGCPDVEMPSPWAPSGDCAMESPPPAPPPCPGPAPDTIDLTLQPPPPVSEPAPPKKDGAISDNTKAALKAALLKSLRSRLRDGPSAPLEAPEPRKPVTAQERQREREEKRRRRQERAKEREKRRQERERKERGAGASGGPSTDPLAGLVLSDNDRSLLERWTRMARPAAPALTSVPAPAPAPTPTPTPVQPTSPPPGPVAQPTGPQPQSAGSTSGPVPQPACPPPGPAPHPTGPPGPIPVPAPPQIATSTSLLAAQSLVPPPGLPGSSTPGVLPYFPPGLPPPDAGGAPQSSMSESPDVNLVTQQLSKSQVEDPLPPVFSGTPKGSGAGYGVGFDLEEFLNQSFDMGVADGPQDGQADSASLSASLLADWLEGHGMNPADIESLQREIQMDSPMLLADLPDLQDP
# Chain of NAD(+) hydrolase SARM1 (Homo sapiens) (Q6SZW1 whole entry, looked up): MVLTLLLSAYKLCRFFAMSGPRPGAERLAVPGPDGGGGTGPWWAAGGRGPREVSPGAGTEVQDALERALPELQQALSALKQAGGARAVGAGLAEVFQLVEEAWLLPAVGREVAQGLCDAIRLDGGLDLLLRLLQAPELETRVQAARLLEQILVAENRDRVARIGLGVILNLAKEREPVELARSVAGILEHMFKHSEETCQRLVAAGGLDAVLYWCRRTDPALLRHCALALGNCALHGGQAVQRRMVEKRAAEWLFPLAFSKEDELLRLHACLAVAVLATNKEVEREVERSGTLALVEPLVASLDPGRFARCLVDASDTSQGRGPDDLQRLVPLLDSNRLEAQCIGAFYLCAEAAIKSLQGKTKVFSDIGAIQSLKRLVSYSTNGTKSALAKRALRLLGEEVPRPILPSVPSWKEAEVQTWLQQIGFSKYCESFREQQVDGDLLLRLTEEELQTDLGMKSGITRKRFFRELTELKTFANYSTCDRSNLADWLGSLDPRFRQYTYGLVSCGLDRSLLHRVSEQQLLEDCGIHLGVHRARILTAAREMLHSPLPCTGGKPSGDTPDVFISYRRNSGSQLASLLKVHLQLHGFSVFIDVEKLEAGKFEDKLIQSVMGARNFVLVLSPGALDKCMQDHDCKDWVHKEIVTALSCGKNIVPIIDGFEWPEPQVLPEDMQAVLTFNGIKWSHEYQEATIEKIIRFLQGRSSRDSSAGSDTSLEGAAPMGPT
compound,measurement,setting,value
Cc1ccc2cc3c(ccc4ccccc43)c3c2c1CC3,inhibition,[1],-6.1% (inactive)
COc1c2c(cc3c1OCO3)[C@]13C=C[C@H](OC)C[C@H]1N(C2)C[C@@H]3O,inhibition,[1],-2.74% (inactive)
CCOCN(C(=O)CCl)c1c(C)cccc1CC,inhibition,[1],4.9% (inactive)
COP(=S)(OC)Oc1ccc(Sc2ccc(OP(=S)(OC)OC)cc2)cc1,parasite load remaining,[2],25% (inactive)
same,viability,[2],137%
same,nuclear beta-catenin stimulation,[3]; at 10 µM,5.7% (inactive)
same,nuclear beta-catenin stimulation,"[3]; stimulation, at 2 µM",-0.8%
same,insulin secretion stimulation,[4],0.05% (inactive)
same,GLP1 secretion stimulation,[5],-8.7% (inactive)
same,inhibition,[1],-4.06% (inactive)
same,red/green cell ratio (normalised),[6],0.91 (inactive)
same,normalised cell number,[6]; [19],1.08
same,normalised cell number,[6]; [20],0.98
same,activity remaining,[7],118% (inactive)
same,fold change,[8]; stronger effect = lower value,0.838 (inactive)
same,fold change,[8]; [21],1.68
same,cell count,[8]; [22],9320
same,cell count,[8]; [23],11100
same,luciferase signal,[9],80 AU (inactive)
COc1ccc2c(c1OC)C(=O)O[C@H]2[C@@H]1c2cc3c(cc2CCN1C)OCO3,nuclear beta-catenin stimulation,[3]; at 10 µM,-0.8% (inactive)
same,nuclear beta-catenin stimulation,"[3]; stimulation, at 2 µM",7.9%
same,viability decrease,[10],19.2% (inactive)
same,inhibition of viability,[11],19.8% (inactive)
same,viability decrease (inhibition),[12],3.5% (inactive)
same,viability decrease (inhibition),[13],-6.5% (inactive)
same,inhibition,[1],-1.62% (inactive)
same,fold change,[8]; stronger effect = lower value,0.977 (inactive)
same,fold change,[8]; [21],1.1
same,cell count,[8]; [22],10700
same,cell count,[8]; [23],10900
same,z-score,[14],0.055 (inactive)
CC(=O)OC1CCC2(C)C(=CCC3C4CCC(=O)C4(C)CCC32)C1 (stereo not given),inhibition,[1],2.3% (inactive)
CC(=O)OC1CC(OC2C(O)CC(OC3C(O)CC(OC4CCC5(C)C(CCC6C5CC(O)C5(C)C(C7=CC(=O)OC7)CCC65O)C4)OC3C)OC2C)OC(C)C1OC1OC(CO)C(O)C(O)C1O (stereo not given),inhibition,[1],7.01% (inactive)
CC1CC(O)C2(O)C13CC(=O)OCC2(C)C(C)(O)C(=O)C3 (stereo not given),inhibition,[1],17.6% (inactive)
C[C@@H]1CC[C@@]2(OC1)O[C@H]1[C@@H](O)[C@H]3[C@@H]4CC[C@H]5C[C@@H](O[C@@H]6O[C@H](CO)[C@H](O[C@@H]7O[C@H](CO)C(O)[C@H](O[C@@H]8OC[C@@H](O)[C@H](O)[C@H]8O)[C@H]7O[C@@H]7O[C@H](CO)[C@H](O)[C@H](O[C@@H]8O[C@H](CO)[C@@H](O)[C@H](O)[C@H]8O)[C@H]7O)[C@H](O)[C@H]6O)[C@H](O)C[C@]5(C)[C@H]4CC[C@]3(C)[C@H]1[C@@H]2C (stereo not given in full),inhibition,[1],-7.91% (inactive)
CN[C@H]1C[C@@H](N)[C@H](O)[C@@H](O[C@@H]2O[C@H](CO)[C@H](O)[C@@H]3OC4(O[C@H]23)O[C@H]([C@@H](N)CO)[C@H](O)[C@@H](O)[C@H]4O)[C@@H]1O (stereo not given in full),inhibition,[1],14.7% (inactive)
CC(C)(C)c1ccc(O)cc1,insulin secretion stimulation,[4],0% (inactive)
same,viability decrease,[10],-1.5% (inactive)
same,tube area decrease,[15],-21.2% (inactive)
same,GLP1 secretion stimulation,[5],3.8% (inactive)
same,inhibition of viability,[11],7.9% (inactive)
same,viability decrease (inhibition),[12],15.7% (inactive)
same,viability decrease (inhibition),[13],4.65% (inactive)
ClC1=C(Cl)C2(Cl)C3C(Cl)C=CC3C1(Cl)C2(Cl)Cl (stereo not given),inhibition,[1],0.441% (inactive)
C=C[C@H]1CN2CC[C@H]1C[C@H]2[C@H](O)c1ccnc2ccccc12,inhibition,[16],21%
same,score,[17],1.18
same,parasite load remaining,[2],56.2% (inactive) and 85.6% (inactive) and 31.1% (inactive)
same,viability,[2],103% and 68.9% and 98.9%
same,inhibition,[1],5.53% (inactive)
same,red/green cell ratio (normalised),[6],1.04 (inactive)
same,normalised cell number,[6]; [19],1.08
same,normalised cell number,[6]; [20],1.12
same,activity remaining,[7],97.1% (inactive)
same,fold change,[8]; stronger effect = lower value,0.86 (inactive) and 0.872 (inactive)
same,fold change,[8]; [21],1.26 and 3.36
same,cell count,[8]; [22],9250 and 11500
same,cell count,[8]; [23],10800 and 13200
same,remaining NAD,[18],10 nM (inactive)
same,luciferase signal,[9],48 AU (inactive)
c1ccc2c(c1)cc1ccc3cccc4ccc2c1c34,inhibition,[1],5.92% (inactive)
same,red/green cell ratio (normalised),[6],0.86 (inactive)
same,normalised cell number,[6]; [19],1.22
same,normalised cell number,[6]; [20],1.05
CC[C@@H](C)C(=O)O[C@H]1[C@H](O)[C@H]2[C@@H](CN3C[C@@H](C)CC[C@H]3[C@@]2(C)O)[C@@H]2C[C@]34O[C@]5(O)[C@@H](OC(=O)[C@@](C)(O)[C@@H](C)O)CC[C@@]3(C)[C@@H]5[C@@H](OC(C)=O)[C@@H](OC(C)=O)[C@H]4[C@@]21O,inhibition,[1],7.64% (inactive)
FC(F)(F)c1cccc(N2CCNCC2)c1,inhibition,[16],28.1%
same,score,[17],1.15
same,parasite load remaining,[2],134% (inactive)
same,viability,[2],71.2%
same,inhibition,[1],7.13% (inactive)
same,activity remaining,[7],116% (inactive)
same,fold change,[8]; stronger effect = lower value,0.923 (inactive)
same,fold change,[8]; [21],1.38
same,cell count,[8]; [22],9590
same,cell count,[8]; [23],10400
same,z-score,[14],0.73 (inactive)

# Reference: PubChem BioAssay
